Shown are actives, neighbours in structure and some others; about 12% of the full set was active somewhere.
L3MBTL1 block: qHTS Assay for the Inhibitors of L3MBTL1. AlphaScreen L3MBTL1–H3K9me1 peptide binding. Lethal(3)malignant brain tumor-like protein 1 (Homo sapiens), Q9Y468. AID 485360, 2010. Potency, µM (titrated, usually from 57.1 µM), for inactives: at the top dose activity, negative = inhibition, actives largely listed as inhibitors. hit rate 0.66% among 230,000; also: % is scaled to controls: 0 for no effect and ±100 for the full control effect; nearly all actives have a fitted effect of over 60% in size
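First, the protein-peptide complex forms for 30 min at room temperature (L3MBTL1 50 nM, biotinylated H3K9me1 peptide 75 nM). Next, compounds are pin-transferred and incubated 30 min. Finally, AlphaScreen beads are added and read after 30 min.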
BAZ2B inh: qHTS Assay for Inhibitors of BAZ2B; Bromodomain adjacent to zinc finger domain protein 2B (Homo sapiens), Q9UIF8; hit rate 4.4% among 360,000; Potency, µM (top dose mostly 114 µM), inactives show at the top dose activity change, negative = inhibition, actives largely listed as inhibitors; AlphaScreen BAZ2B-H3K14Ac peptide displacement; also: % is scaled to controls: 0 for no effect and ±100 for the full control effect; nearly all actives have a fitted effect of over 60% in size
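Complex of BAZ2B and biotin-H3K14Ac (50 nM apiece) forms over 30 min at RT, then faces library compounds up to 110 uM for another 30 min; AlphaScreen beads added, 20 min dark incubation, luminescence read.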
Sfp PPTase inh: qHTS Assay for Inhibitors of Bacillus subtilis Sfp phosphopantetheinyl transferase (PPTase); Biochemical Sfp PPTase activity, qHTS; 4'-phosphopantetheinyl transferase ffp (Bacillus subtilis), Q9F4F7; hit rate 3.5% among 310,000; AID 1490, 2009; Potency, µM, for the others: largest response in the series, negative = inhibition, actives largely listed as inhibitors;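 also: the enzyme is Sfp with the accession as filed and its product quenches rhodamine fluorescence; 0% = enzyme reaction without inhibitor and -100% = no enzyme wells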
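With Hepes-Na pH 7.6 buffer containing 10 mM MgCl2, Sfp (15 nM) modified BHQ-2-YbbR (12.5 uM) using rhodamine-CoA (5 uM). Two reads 30 minutes apart at 525/598 nm yielded each well's rate.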
JMJD2A Tudor inh: qHTS Assay for Inhibitors of JMJD2A-Tudor Domain; AlphaScreen JMJD2A-Tudor / H3K4me3 peptide binding; Potency, µM (top dose mostly 114 µM), for the others: at the top dose activity change, negative = inhibition, most hits filed as inhibitors; hit rate 4.4% among 390,000; AID 504339, 2011; also: % is scaled to controls: 0 for no effect and ±100 for the full control effect; nearly all actives have a fitted effect of over 50% in size
HP1b binding inh: HTS for Inhibitors of HP1-beta Chromodomain Interactions with Methylated Histone Tails | Chromobox protein homolog 1 (Homo sapiens), P83916 | hit rate 0.56% among 390,000 | Potency, µM (top dose mostly 114 µM), without a hit: at the highest dose activity change, negative = inhibition, usual class: inhibitors | AlphaScreen HP1-beta / biotin-H3K9me3 peptide binding; also: nearly all actives have a fitted effect of over 70% in size
Target sequence (P83916 whole entry, looked up): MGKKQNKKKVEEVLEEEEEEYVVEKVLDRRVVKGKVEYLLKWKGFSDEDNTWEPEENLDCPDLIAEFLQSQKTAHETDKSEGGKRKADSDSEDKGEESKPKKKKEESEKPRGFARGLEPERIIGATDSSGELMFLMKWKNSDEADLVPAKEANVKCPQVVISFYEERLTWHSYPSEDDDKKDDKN
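Compound inhibition of the preformed complex between 50 nM HP1-beta and 50 nM biotinylated H3K9me3 peptide was read by AlphaScreen. Buffer was PBS pH 7.4 with 0.01% Tween-20. Incubations ran 30 min at room temperature, with 10 ug/mL donor/acceptor beads.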
G9a inh: qHTS Assay for Inhibitors of Histone Lysine Methyltransferase G9a; Histone-lysine N-methyltransferase EHMT2 (Homo sapiens), Q96KQ7; G9a H3K9 monomethylation, AlphaScreen, 2 h; Potency, µM (titrated, usually from 102 µM), for the others: top-dose activity, negative = inhibition, most hits filed as inhibitors; hit rate 8.8% among 350,000; AID 504332, 2011; also: % is scaled to controls: 0 for no effect and ±100 for the full control effect; nearly all actives have a fitted effect of over 75% in size
Target sequence (Q96KQ7 913-1193 limits assumed): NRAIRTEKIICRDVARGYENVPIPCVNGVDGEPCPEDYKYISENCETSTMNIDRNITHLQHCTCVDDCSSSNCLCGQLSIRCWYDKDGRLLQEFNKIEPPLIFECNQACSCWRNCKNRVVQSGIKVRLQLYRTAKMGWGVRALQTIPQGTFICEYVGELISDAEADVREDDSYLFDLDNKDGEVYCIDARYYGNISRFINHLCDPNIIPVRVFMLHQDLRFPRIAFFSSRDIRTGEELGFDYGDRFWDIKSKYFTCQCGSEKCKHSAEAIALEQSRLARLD
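Methyltransferase reactions run at room temperature for 2 h (20 nM enzyme, 500 nM biotin-H3K9 peptide, 20 uM SAM) after a 15 min compound preincubation; product detected by AlphaScreen beads and anti-H3K9me1 antibody.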
Starred values were filed as active, the others as inactive; ? = inconclusive; / = no result given; [ ] = another dose, or the depositor's remark. Calls follow the shape of the dose curve; as a rule, active = well fitted curve in the direction sought with a large enough effect; inconclusive = small, poorly fitted or top-dose-only effect, or another doubt; inactive = no such curve, though single readings can be large; an effect the other way counts as inactive or inconclusive. Potency is read from the fitted curve at half-maximal effect.

SMILES	L3MBTL1 block	BAZ2B inh	Sfp PPTase inh	JMJD2A Tudor inh	HP1b binding inh	G9a inh
CCn1c(=O)c(C(=O)NCCc2ccccc2)c(O)c2ccccc21	55%	80%	?	70%	194%	140%[59 µM]
CC(=O)c1ccccc1NC(=O)CSCc1nc2sc(C)c(C)c2c(=O)[nH]1	11%	1%	/	-16%	34%	-50%
Cc1cccc(NC(=O)C(C)OC(=O)c2ccccc2NS(=O)(=O)c2cc(C)c(C)c([N+](=O)[O-])c2)c1 (stereo not drawn)	-12%	-11%	19%	-26%	13%	-19%[59 µM]
CCOC(=O)c1c(NC(=O)Nc2ccc(F)cc2)sc(C(=O)N(C)C)c1C	/	1%	/	-11%	15%	-8%[59 µM]
CCc1n[nH]c(=S)n1/N=C/c1cc(Br)c(OC)cc1OC	-2%	-5%	-19%	?	20%	2.5µM*
COc1ccc(C(=O)CN2C(=O)c3ccccc3S2(=O)=O)cc1Br	/	-18%	13%	-29%	-2%	50µM*
O=C1C2=C(Nc3ccccc3SC2c2ccco2)c2ccccc21 (stereo not drawn)	/	35µM*	?	35µM*	22µM*	?
Cc1ccc(NC(=O)CC2SC3=NCCN3C2=O)cc1 (stereo not drawn)	-8%	-6%	71µM*	-10%	37%	7.1µM*
Cc1ccc2cc(C)c3nnc(SCC(=O)N4CCN(C(=O)c5ccco5)CC4)n3c2c1	/	-2%	14%	-21%	5%	50µM*
Cc1cc(NC(=O)CS(=O)(=O)c2ccc(Cl)cc2)no1	/	-14%	9%	79µM*	27%	-7%
O=C(O)c1cc2c(cc1NC(=O)c1c(F)cccc1F)OCCCO2	/	-13%	18%	-13%	10%	?
COc1ccc(-c2cc(C(=O)NNC(=S)NC(=O)c3c(-c4ccccc4)noc3C)[nH]n2)cc1	-3%[11.4 µM]	-20%	29%	-16%	22%	45µM*
Cc1cc(N2CCOCC2)ccc1/C=C\[N+](=O)[O-]	4%	?	?	-14%	-9%	6.3µM*
O=S(=O)(Nc1cccc(-c2ccc(N3CCOCC3)nn2)c1)c1ccc(F)c(C(F)(F)F)c1	/	-7%	/	-34%	22%[57 µM]	-3%[59 µM]
O=C(NC(=S)N1CCCc2ccccc21)c1ccco1	-8%	?	?	-22%	19%	45µM*
CCOC(=O)c1nn(-c2ccc(OCC)cc2)c2nc(CC(C)C)c(C#N)c(=O)n12	5%	0%	50µM*	1%	9%	-26%[59 µM]
Cc1ccc(-c2nnc(N(C)C(=O)C3CCCO3)s2)cn1 (stereo not drawn)	-2%	?	-11%	-13%	40%	45µM*
Cc1nc(S(=O)(=O)c2ccc(Cl)cc2)c(NCc2ccccc2)o1	/	-6%	-17%	1%	45%	45µM*
Fc1ccc(-c2nc(-c3cccs3)c(-c3cccs3)[nH]2)cc1	/	-4%	/	-17%	13%	-6%[59 µM]
COC(=O)c1ccc(COC(=O)CNC(=O)c2ccc(C)s2)cc1	-7%	5%	/	-2%	29%	?
O=C(c1cccs1)N1CCN(C/C=C/c2ccccc2)CC1	/	-1%	1%	-8%	22%	-2%[2.33 µM]
O=C(NCc1cccs1)c1ccc(Cn2c(SCc3cccc(F)c3)nc3cccnc32)cc1	/	-4%	/	-23%	3%	-14%[59 µM]
CC[n+]1ccccc1/C=C1\Sc2ccc(C)cc2N1C	/	?	-9%	?	49%	43%[0.501 µM]
CN(C)C(=O)OC1=C(c2ccccc2)Sc2ccccc2-n2cccc21	/	/	-16%	/	/	-26%[59 µM]
CSc1ncc2[nH]c(C(O)c3ccccc3)nc2n1 (stereo not drawn)	/	/	/	?	42%	/
SMILES	L3MBTL1 block	BAZ2B inh	Sfp PPTase inh	JMJD2A Tudor inh	HP1b binding inh	G9a inh
Cc1ccc(NC(=O)c2ccc(NC(=O)N3CCSc4ncccc43)cc2)cc1Cl	/	-22%	/	-12%	23%	?
C=CCc1cc(Cl)ccc1OCCN1CC(C)OC(C)C1 (stereo not drawn)	11%	?	-24%	2.2µM*	?	4.5µM*
CC(=O)OC1CC(OC(C)=O)[C@]2(C)C(CC(=O)[C@]3(C)C2CC[C@@]2(C)C(C(=O)O)OC(=O)C4OC423)C1(C)C (stereo partly drawn)	/	/	-3%	/	/	-36%[2.33 µM]
Cc1ccc(CN2CCN(C3CCN(C(=O)c4ccc(C)cc4)CC3)C(=O)C2=O)cc1	/	0%	/	-15%	10%	0%[59 µM]
COc1ccc(C2CC(=O)N(CC(=O)NCC3CCCO3)c3ccccc3S2)cc1 (stereo not drawn)	/	6%	6%	-14%	20%	10%
O=C(CNC(=O)c1ccncc1)OC(C(=O)Nc1cc(C(F)(F)F)ccc1Cl)c1ccccc1 (stereo not drawn)	/	/	/	-19%	/	/
Cc1nc2cnc(Oc3cccc(Cl)c3)nc2n(Cc2ccc(F)cc2)c1=O	/	/	0%	/	/	10%[0.501 µM]
CC(=NNC(=S)N1CCN(c2ccccn2)CC1)c1ccccn1	/	/	/	56µM*	?	/
CC1CCN(C(=S)c2ccc([N+](=O)[O-])cc2)CC1	-1%	?	45µM*	-34%	?	7.9µM*
Cc1ccc(NC(=O)CSc2nnc(Cc3cccn3C)n2-c2ccc(F)cc2)c(C)c1	/	?	?	-14%	31%	28µM*
O=C(CSc1nc2c([nH]c3ccccc32)c(=O)n1-c1ccccc1F)Nc1ccccc1C(F)(F)F	/	-15%	/	-29%	10%[57 µM]	5%[59 µM]
CCN(CC)CCNC(=O)c1c(C)oc2ncnc(N3CCOCC3)c12	/	10%[57.1 µM]	/	7%	36%	-1%[59 µM]
C=CCNCCCOc1ccc(Cl)cc1C(C)(C)C	6%	40µM*	?	4.5µM*	?	10µM*
Cc1ccc(Nc2c(-c3ccco3)nc3ccccn23)cc1	-14%	?	?	?	-38%	40µM*
Cc1cccc(-n2c(=O)c3c4c(sc3n3cnnc23)CCCC4)c1	/	-10%	/	-15%	26%	-35%[59 µM]
Cc1cc2cc(CN(Cc3ccco3)C(=O)NCc3ccccc3)c(=O)[nH]c2cc1C	-10%	?	-13%	-21%	2%	50µM*
O=S(=O)(c1ccccc1)N1CCN(c2nc(C3CC3)nc3ccccc23)CC1	/	/	/	-21%	/	/
C=C(Nc1ccc(OC)cc1)C(=O)OC	/	/	-8%	/	/	/
COc1ccc(CN(Cc2ccccc2)S(=O)(=O)c2ccccc2)cc1COc1ccc(NC(C)=O)cc1	/	/	/	-31%	/	/
